Screening data (PubChem)
Only some compounds are listed: those with a hit (about 2.2% of all), similar ones and a draw of the others.
CSC inhib = blocks cancer stem cells; cancer stem cell-like cells viability, luminescence; inhibition, % at 7.5 µM; actives 1.1% (n = 300,000); in the data active means inhibition above about 75%; inconclusive means no clear call, values can overlap the other calls; tested in HMLE shEcad cells
Beta cell apopt = blocks beta cell apoptosis; INS-1E cytokine-induced death, ATP luminescence, 48 h; percent of positive-control rescue, neutral wells zero; protection from apoptosis, % (concentration not given with the values); actives 0.8% (n = 300,000); AID 435005;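 active means Every replicate reaches about 75%, or at least half do and their mean reaches it too, limit read from the data; inconclusive means At least half of replicates reach the limit but their mean does not; inactive means Under half of replicates reach the limit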;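 further: higher means more ATP so stronger rescue from cytokine killing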
PfHsp90 yeast 2 = reduces growth (ATP signal) of yeast expressing P. falciparum Hsp90 | S. cerevisiae expressing PfHsp90, BacTiter-Glo ATP, 48 h; yeast lacking PDR1 and PDR3 efflux regulators | inhibition, % at 9.4 µM | actives 0.32% (n = 310,000) | AID 504621;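 active means every replicate shows inhibition above about 80%, whatever the replicate mean, limit read from the data; inconclusive means mean inhibition reaches the set limit but some replicate falls short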
Calb FLC = C. albicans growth modulation with fluconazole. actives 0.57% (n = 300,000). C. albicans CaCi-2 (fluconazole-resistant clinical isolate) + fluconazole, Alamar Blue growth, 48 h. growth inhibition, % (test concentration not listed). AID 1979;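 active means growth inhibition above about 58% in most replicates, limit read from the data, passing the limit was not always enough; inconclusive means exactly half the replicates above a set limit; inactive means most replicates below a set limit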;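 further: all wells also contain fluconazole at 8 µg/ml as a sub-toxic cotreatment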
Shn3 inh set2 = reduces Shn3 3'UTR luciferase signal in osteoblasts; Clone20 osteoblast Shn3 3'UTR firefly luciferase, 24 h; inhibition, % at 12.5 µM; actives 0.52% (n = 360,000); AID 588674;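 active means mean inhibition of at least 75% with every replicate also reaching 75%; inconclusive means mean inhibition at least 75% but some replicate below; inactive means mean inhibition below 75%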
A number is an active result.

How did CC(NC(=O)COc1ccccc1)C(=O)NCc1ccccc1Cl (stereo not given) do in these assays?
CSC inhib: inactive; Beta cell apopt: inactive; PfHsp90 yeast 2: inactive; Shn3 inh set2: inactive

What do the screens show for `O=c1c2c(nc3c(-c4cccc5ccccc45)c[nH]n13)CCC2`?
CSC inhib: inactive; Beta cell apopt: inactive; PfHsp90 yeast 2: inactive; Calb FLC: inactive

Results for O=C(COc1ccccc1[N+](=O)[O-])Nc1cc(Cl)ccc1C(=O)O ?
CSC inhib: inactive; Beta cell apopt: inactive; PfHsp90 yeast 2: inactive; Calb FLC: inactive; Shn3 inh set2: inactive

How did Cc1cccc(C(=O)O/N=C/c2c(N3CCOCC3)n(C)c3ccccc23)c1 do in these assays?
CSC inhib: inactive; Beta cell apopt: 97; Calb FLC: 83

How did O=C(CCc1ccc(Oc2cc([N+](=O)[O-])cc([N+](=O)[O-])c2)cc1)N1CCCCCC1 do in these assays?
CSC inhib: 96; Beta cell apopt: inactive; PfHsp90 yeast 2: inactive; Calb FLC: inactive; Shn3 inh set2: inactive

How did Oc1ccc(Cl)cc1-c1cc(-c2cccc(Br)c2)n[nH]1 do in these assays?
CSC inhib: 90; Beta cell apopt: inactive; PfHsp90 yeast 2: inactive; Calb FLC: inactive; Shn3 inh set2: inactive

Results for CC/C(C)=N/Nc1cccc([N+](=O)[O-])c1 ?
CSC inhib: inactive; Beta cell apopt: inactive; PfHsp90 yeast 2: inactive; Calb FLC: 92; Shn3 inh set2: inactive

Results for CC(C)=NOc1nc(NC(=O)NS(=O)(=O)c2ccccc2Cl)nc(N(C)C)n1 ?
CSC inhib: inactive; PfHsp90 yeast 2: inactive; Calb FLC: inactive; Shn3 inh set2: inactive

Results for CC[C@@H]1CC=C[C@H]2[C@H]1C(=O)N(Cc1ccccc1)[C@H]2c1ccc(OC)c(Cl)c1 ?
CSC inhib: 76.6; Beta cell apopt: inactive; PfHsp90 yeast 2: inactive; Calb FLC: inactive; Shn3 inh set2: inactive

Results for O=C(O)c1cccc(S(=O)(=O)N2CCN(C(c3ccccc3)c3ccccc3)CC2)c1 ?
CSC inhib: inactive; Beta cell apopt: inactive; PfHsp90 yeast 2: inactive; Calb FLC: inactive; Shn3 inh set2: inactive

Results for Cc1ccc(NS(=O)(=O)c2cccc3cccnc23)cc1Cl ?
CSC inhib: inactive; Beta cell apopt: inactive; PfHsp90 yeast 2: inactive; Calb FLC: inactive; Shn3 inh set2: inactive

How did CCN(CC)S(=O)(=O)c1ccc(N2CCN(c3ccccc3OC)CC2)c(N)c1 do in these assays?
CSC inhib: inactive; Beta cell apopt: 126; PfHsp90 yeast 2: inactive; Calb FLC: inactive; Shn3 inh set2: inactive

What do the screens show for `C=CCc1cccc(/C=N/NC(=O)CCCNc2ccc(C)cc2)c1O`?
CSC inhib: inactive; Beta cell apopt: inactive; PfHsp90 yeast 2: inactive; Calb FLC: inactive; Shn3 inh set2: inactive

How did Cc1onc(-c2ccccc2Cl)c1C(=O)Nc1nnc(C(C)C)s1 do in these assays?
CSC inhib: inactive; Beta cell apopt: inactive; PfHsp90 yeast 2: inactive; Calb FLC: inactive; Shn3 inh set2: inactive

What do the screens show for `Cc1cc(C)n2nc(SCc3nnc(SCc4ccccc4Cl)s3)nc2n1`?
PfHsp90 yeast 2: inactive; Calb FLC: inactive; Shn3 inh set2: inactive

What do the screens show for `NS(=O)(=O)c1ccc(CNC(=O)c2cc(S(=O)(=O)N3CCOCC3)c(Cl)cc2Cl)cc1`?
Shn3 inh set2: inactive

What do the screens show for `CN=c1scc(-c2ccc([N+](=O)[O-])cc2)n1/N=C/c1ccco1`?
CSC inhib: inactive; Beta cell apopt: inactive; PfHsp90 yeast 2: inactive; Calb FLC: inactive; Shn3 inh set2: inactive

How did CC(=O)c1ccc(NC(=O)c2cn(C)c(=O)c3ccccc23)cc1 do in these assays?
Shn3 inh set2: inactive

How did Cc1nc(Nc2ccc(S(=O)(=O)N3CCCCC3C)cc2)c2nnn(Cc3ccccc3)c2n1 (stereo not given) do in these assays?
CSC inhib: inactive; Beta cell apopt: 76; PfHsp90 yeast 2: inactive; Calb FLC: inactive; Shn3 inh set2: inactive

How did O=C1CCC([N+](=O)[O-])C(c2ccc(-c3ccccc3)cc2)N1 (stereo not given) do in these assays?
CSC inhib: inactive; Beta cell apopt: inactive; PfHsp90 yeast 2: inactive; Calb FLC: inactive; Shn3 inh set2: inactive

How did O=C1N=c2ccccc2=C1c1sc(=S)n(NC(=O)c2ccccc2)c1O do in these assays?
CSC inhib: inactive; Beta cell apopt: inactive; PfHsp90 yeast 2: inactive; Calb FLC: inactive

What do the screens show for `O=C(Nc1ccc(N2CCN(Cc3ccccc3Cl)CC2)cc1)c1cccnc1`?
CSC inhib: inactive; Beta cell apopt: 78; PfHsp90 yeast 2: inactive; Calb FLC: inactive; Shn3 inh set2: inactive

What do the screens show for `CCc1ccc(S(=O)(=O)NC(=S)NC2CCCCC2)cc1`?
CSC inhib: inactive; Beta cell apopt: inactive; PfHsp90 yeast 2: inactive; Calb FLC: inactive; Shn3 inh set2: inactive

How did C=CCn1c(-c2ccc(N)cc2)nc2ccccc21 do in these assays?
CSC inhib: inactive; Beta cell apopt: inactive; PfHsp90 yeast 2: inactive; Calb FLC: inactive; Shn3 inh set2: inactive

Results for c1ccc(-c2sc3ccccc3c2-c2ccc(OCCN3CCOCC3)cc2)cc1 ?
CSC inhib: 86; Beta cell apopt: inactive; PfHsp90 yeast 2: inactive; Shn3 inh set2: inactive

Results for CCOc1ccc(C(=S)N2CCCC2)c(OCC)c1 ?
CSC inhib: inactive; Beta cell apopt: inactive; PfHsp90 yeast 2: inactive; Calb FLC: inactive; Shn3 inh set2: inactive

What do the screens show for `Cc1ccccc1Nc1c(-c2ccccn2)nc2ccccn12`?
CSC inhib: inactive; Beta cell apopt: inactive; PfHsp90 yeast 2: inactive; Calb FLC: inactive; Shn3 inh set2: inactive

How did COc1ccc(C(=O)NNc2ccccc2)cc1OC do in these assays?
CSC inhib: 83; Beta cell apopt: inactive; PfHsp90 yeast 2: inactive; Calb FLC: 106; Shn3 inh set2: inactive

How did Cc1cc(-c2ccc(N=Nc3c(S(=O)(=O)O)cc4cc(S(=O)(=O)O)cc(N)c4c3O)c(C)c2)ccc1N=Nc1c(S(=O)(=O)O)cc2cc(S(=O)(=O)O)cc(N)c2c1O do in these assays?
CSC inhib: inactive; Beta cell apopt: 77.0

What do the screens show for `Cc1cc(C)cc(S(=O)(=O)Cc2noc(C(=O)NCc3ccccc3)c2C(=O)NCc2ccccc2)c1`?
Beta cell apopt: inactive; Shn3 inh set2: inactive

What do the screens show for `S=C(Nc1ccc(Oc2ccccc2)cc1)N1CCN(c2ccccn2)CC1`?
CSC inhib: inactive; Beta cell apopt: inactive; PfHsp90 yeast 2: inactive; Calb FLC: inactive; Shn3 inh set2: inactive

What do the screens show for `O=C(Nc1ccc(C(F)(F)F)cc1)C1CCN(S(=O)(=O)c2ccc(N3CCCC3=O)cc2)CC1`?
CSC inhib: inactive; Beta cell apopt: 101; PfHsp90 yeast 2: inactive; Calb FLC: inactive; Shn3 inh set2: inactive

What do the screens show for `COc1ccc(C(=O)c2c(C(F)(F)F)oc3c2C(=O)c2ccccc2C3=O)cc1`?
CSC inhib: 106; Beta cell apopt: 115; PfHsp90 yeast 2: inactive; Calb FLC: inactive; Shn3 inh set2: 97

What do the screens show for `O=C(C[n+]1cc(-c2ccc(Cl)cc2)n2c1CCC2)N1c2ccccc2Sc2ccccc21`?
CSC inhib: inactive; Beta cell apopt: inactive; PfHsp90 yeast 2: inactive; Calb FLC: 107; Shn3 inh set2: inactive

What do the screens show for `C=CCc1cccc(/C=N/NC(=O)CNc2ccccc2)c1O`?
CSC inhib: inactive; Beta cell apopt: 90; PfHsp90 yeast 2: inactive; Calb FLC: inactive; Shn3 inh set2: inactive

How did CN(Cc1ccco1)c1ncnc2ccc(-c3ccc4c(ccn4C)c3)cc12 do in these assays?
CSC inhib: 83.5; Beta cell apopt: inactive; PfHsp90 yeast 2: inactive; Shn3 inh set2: inactive
